A short description of this assay: qHTS drug screen for cell cycle checkpoint inhibitors in PARPi-resistant BRCA-mutant ovarian cancer cell lines. (AID 1963452). Conditions: PEO1/OlaR viability, CellTiter-Glo luminescence, 96 h; for Z-AUC: stronger effect = lower value. The procedure, abridged: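 PEO1, PEO4 and PEO1/OlaR ovarian cancer cells, 600 per well, exposed 96 h at 37C to a dilution series. Viability read by CellTiter-Glo luminescence, normalized to DMSO and empty wells; activity summarized as Z-AUC.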
(In general: Quantitative high-throughput screening tests each substance at several concentrations.)

Where [1] appears, read: measured here: PEO1 parental Z-AUC.

Values joined by “and” are separate entries in the source; they are usually repeats but may differ in a detail not shown here. Equal values may be shown once. Active and inactive are the calls of the source. The call rests on the fitted dose curve.
Potency means the concentration at half of the fitted maximal effect.

In the case of `Cc1nc(NC(=O)N2CCC[C@H]2C(N)=O)sc1-c1ccnc(C(C)(C)C(F)(F)F)c1`, the Z-AUC was -0.211 (inactive) and -0.86 (inactive). Besides, the Z-AUC under setting [1] was -0.228 and -0.204. In addition, the Z-AUC (measured here: PEO4 Z-AUC) is -0.403 and -0.389.

In the case of `Fc1ccc(-c2nc(-c3ccccc3F)[nH]c2-c2ccncc2)cc1`, the Z-AUC is 0.595 (inactive). The Z-AUC under setting [1] was -0.0932. In addition, the Z-AUC (measured here: PEO4 Z-AUC) worked out at 0.278.

In the case of `COc1cccc(OCCCN)c1-c1cc(Nc2cnc(C#N)cn2)n[nH]1`, the Potency was 4.9 nM (active). Besides, the Z-AUC under setting [1] was -2.4. The Z-AUC (measured here: PEO4 Z-AUC) was -2.98.

Consider `CCn1c(=O)c(-c2ccc(-c3cncs3)cc2Cl)cc2cnc(Nc3ccc(N4CCN(C)CC4)cc3)nc21`, for which the Z-AUC is -1.32 (inactive). Moreover, under setting [1], the Z-AUC is -0.743. Also, the Z-AUC (measured here: PEO4 Z-AUC) was -0.961.

In the case of `COC(=O)N1CC2(CC2)C[C@H](C(=O)NO)[C@H]1C(=O)N1CCN(c2ccccc2)CC1`, the Z-AUC was -0.244 (inactive). In addition, under setting [1], the Z-AUC is -0.0786. Where the note is “measured here: PEO4 Z-AUC”, the Z-AUC was 0.341.

Regarding `Cc1ccc(C(=O)Nc2ccc(CN3CCN(C)CC3)c(C(F)(F)F)c2)cc1C#Cc1cnc2[nH]ncc2c1`, the Z-AUC was -1.39 (inactive). Under setting [1], the Z-AUC is -0.429. For the same compound, the Z-AUC (measured here: PEO4 Z-AUC) is -0.168.

Take `O=C(Nc1ccc2[nH]nc(-c3ccncc3)c2c1)[C@@H]1CCN(CC(=O)N2CCN(c3ccc(-c4ncccn4)cc3)CC2)C1`: the Z-AUC is -0.198 (inactive). The Z-AUC under setting [1] is -1.04. For the same compound, the Z-AUC (measured here: PEO4 Z-AUC) was -0.706.

As to `CC(C)NC(=O)COc1cccc(-c2nc(Nc3ccc4[nH]ncc4c3)c3ccccc3n2)c1`, the Potency is 4360 nM (active). Also, the Z-AUC under setting [1] was -1.21. For the setting “measured here: PEO4 Z-AUC”, the Z-AUC is -1.12.

Turning to `CC(C)NC(=O)N1CC[C@H](N=C2Nc3cc(F)ccc3N(CC(F)F)c3ccc(Cl)cc32)C1`, the Z-AUC is -0.974 (inactive). Moreover, under setting [1], the Z-AUC is -0.755. Further, the Z-AUC (measured here: PEO4 Z-AUC) is -0.602.

As to `Cc1[nH]c(/C=C2\C(=O)Nc3ccc(S(=O)(=O)N(C)c4cccc(Cl)c4)cc32)c(C)c1C(=O)N1CCN(C)CC1`, the Z-AUC was 1.27 (inactive). The Z-AUC under setting [1] was 1.2. Under “measured here: PEO4 Z-AUC”, the Z-AUC is 1.26.

On to `NCCOc1cc(C(=O)Nc2cc(OCCN)c3ccccc3n2)nc(C(=O)Nc2cc(OCCN)c3ccccc3n2)c1`, for which the Z-AUC was -0.0869 (inactive). The Z-AUC under setting [1] is -0.747. For the same compound, the Z-AUC (measured here: PEO4 Z-AUC) is -0.493.

Consider `Cn1ncc(Cl)c1-c1cc(C(=O)N[C@H](CN)Cc2ccc(F)c(F)c2)sc1Cl`, for which the Z-AUC is 0.188 (inactive). Also, the Z-AUC under setting [1] stood at 0.381. Further, the Z-AUC (measured here: PEO4 Z-AUC) is -0.0194.

For `O=C(Cc1cccc(OC(F)(F)F)c1)Nc1ccc(CCCCc2nnc(NC(=O)Cc3ccccn3)s2)nn1`, the Z-AUC is -1.13 (inactive). Further, under setting [1], the Z-AUC is -1.01. For the same compound, under “measured here: PEO4 Z-AUC”, the Z-AUC was -1.03.

In the case of `O=C(NC[C@H](O)CN1CCc2ccccc2C1)c1ccnc(NC2CCC2)c1`, the Z-AUC was -0.571 (inactive). The Z-AUC under setting [1] was -0.416. For the same compound, under “measured here: PEO4 Z-AUC”, the Z-AUC was -0.212.

Take `Cc1cc(C(=O)Nc2cc(Oc3ccc4nc(NC(=O)C5CC5)cn4n3)ccc2C)n(C)n1`: the Z-AUC is -0.702 (inactive). Under setting [1], the Z-AUC was -1.33. Where the note is “measured here: PEO4 Z-AUC”, the Z-AUC was -1.31.

Turning to `CCC[C@H](N[C@H]1CCc2cc(F)cc(F)c2C1)C(=O)Nc1cn(C(C)(C)CNCC(C)(C)C)cn1`, the Z-AUC was -0.27 (inactive). The Z-AUC under setting [1] turned out to be 0.0318. Moreover, the Z-AUC (measured here: PEO4 Z-AUC) was -0.108.

As to `CC[C@@H](C)Nc1cc(C(=O)NC2CC3CCC(C2)N3c2ccc(C(=O)C3CC3)cn2)c(C)cc1C(N)=O` (stereo not given in full), the Z-AUC is -1.08 (inactive). The Z-AUC under setting [1] was -1.13. Moreover, the Z-AUC (measured here: PEO4 Z-AUC) is -0.342.

With `O=C(N[C@H]1CCC[C@H](CO)C1)C1CCN(c2nc3cc(Cl)c(-c4ccc(Cl)cc4)cc3o2)CC1`, the Z-AUC is -0.759 (inactive). In addition, the Z-AUC under setting [1] was determined as 0.237. Moreover, where the note is “measured here: PEO4 Z-AUC”, the Z-AUC was -0.768.

Take `Cn1cc(-c2ccc(F)c(C(F)(F)F)c2)nc1C1CCN(c2ncnc3[nH]ncc23)CC1`: the Z-AUC was -0.225 (inactive). Moreover, the Z-AUC under setting [1] is -0.264. Further, where the note is “measured here: PEO4 Z-AUC”, the Z-AUC is -0.487.

As to `Cc1cc(-c2cc(OC(=O)c3ccccc3)ccc2Cl)cc2nnc(Nc3ccc(OCCN4CCCC4)cc3)nc12`, the Z-AUC is -0.528 (inactive). In addition, under setting [1], the Z-AUC is 0.132. Under “measured here: PEO4 Z-AUC”, the Z-AUC was -1.13.

Turning to `Cc1[nH]c(/C=C2\C(=O)Nc3ccc(F)cc32)c(C)c1C(=O)NCCN1CCCC1`, the Z-AUC is 0.66 (inactive). Also, the Z-AUC under setting [1] came out at 0.734. In addition, the Z-AUC (measured here: PEO4 Z-AUC) was determined as 0.596.

Regarding `Cn1ncnc1[C@H]1c2n[nH]c(=O)c3cc(F)cc(c23)N[C@@H]1c1ccc(F)cc1`, the Z-AUC is 0.447 (inactive). In addition, the Z-AUC under setting [1] is -1.15. In addition, the Z-AUC (measured here: PEO4 Z-AUC) was -0.329.

`CN(C)N(C)C(=O)[C@@]1(Cc2ccccc2)CCCN(C(=O)[C@@H](Cc2c[nH]c3ccccc23)NC(=O)C(C)(C)N)C1`: the Z-AUC is -0.303 (inactive). Further, the Z-AUC under setting [1] is -0.129. Also, under “measured here: PEO4 Z-AUC”, the Z-AUC was 0.0758.

As to `C=CC(=O)N1CCC(Oc2cc3c(Nc4ccc(Cl)c(Cl)c4F)ncnc3cc2OC)CC1`, the Z-AUC is -0.983 (inactive). Further, the Z-AUC under setting [1] is -1.08. In addition, for the setting “measured here: PEO4 Z-AUC”, the Z-AUC is -0.834.

As for `CN1CCN(c2ccc(OC(F)(F)F)c(Nc3ncc4c(n3)-c3c(c(C(N)=O)nn3CCO)CC4)c2)CC1`, the Z-AUC was -0.858 (inactive). Besides, under setting [1], the Z-AUC is -1.94. Where the note is “measured here: PEO4 Z-AUC”, the Z-AUC was -1.88.

On to `C=CC(=O)Nc1ccc2ncnc(Nc3cccc(Br)c3)c2c1`, for which the Z-AUC was -0.896 (inactive). Besides, under setting [1], the Z-AUC is -1.05. For the setting “measured here: PEO4 Z-AUC”, the Z-AUC was -0.968.

`CS(=O)(=O)Nc1cc2occ(NC=O)c(=O)c2cc1Oc1ccccc1`: the Z-AUC is 0.738 (inactive). In addition, under setting [1], the Z-AUC is 0.631. For the same compound, under “measured here: PEO4 Z-AUC”, the Z-AUC was 0.731.

On to `Cc1[nH]c2ccccc2c1CCNCc1ccc(/C=C/C(=O)NO)cc1`, for which the Potency is 77.6 nM (active). Further, the Z-AUC under setting [1] was -1.48. In addition, where the note is “measured here: PEO4 Z-AUC”, the Z-AUC is -1.35.

On to `COc1cc(S(C)(=O)=O)ccc1Nc1nc2ccc(-c3ccc(NC(=O)[C@H](C)c4ccc(F)cc4)cc3)cn2n1`, for which the Z-AUC was 0.76 (inactive). Besides, under setting [1], the Z-AUC turned out to be 0.0908. Further, the Z-AUC (measured here: PEO4 Z-AUC) is 0.043.

As to `CCNC1(C(N)=O)CCN(c2ncnc3c2nc(-c2ccccc2Cl)n3-c2ccc(Cl)cc2)CC1`, the Z-AUC is 0.84 (inactive). Further, the Z-AUC under setting [1] stood at 0.367. Also, the Z-AUC (measured here: PEO4 Z-AUC) came to 0.247.

Values taken from PubChem BioAssay (NCATS).
